Screening results: PubChem, National Center for Advancing Translational Sciences (NCATS)
Only some compounds are listed: those with a hit (about 2.4% of all), similar ones and a draw of the others.
D2 ag-1: HTS Assay for Allosteric Agonists of the Human D2 Dopamine Receptor: Primary Screen for Agonists | hit rate 0.53% among 340,000 | D(2) dopamine receptor (Homo sapiens), P14416 | activation, % at 2 µM | HEK293 T-REx D2 cells, calcium flux agonist mode;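 active means activation over 3 SD above normal in the single-dose calcium agonist read, cut at about 30% in these data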; further: 0% is about no effect
Target sequence (P14416 whole entry, looked up): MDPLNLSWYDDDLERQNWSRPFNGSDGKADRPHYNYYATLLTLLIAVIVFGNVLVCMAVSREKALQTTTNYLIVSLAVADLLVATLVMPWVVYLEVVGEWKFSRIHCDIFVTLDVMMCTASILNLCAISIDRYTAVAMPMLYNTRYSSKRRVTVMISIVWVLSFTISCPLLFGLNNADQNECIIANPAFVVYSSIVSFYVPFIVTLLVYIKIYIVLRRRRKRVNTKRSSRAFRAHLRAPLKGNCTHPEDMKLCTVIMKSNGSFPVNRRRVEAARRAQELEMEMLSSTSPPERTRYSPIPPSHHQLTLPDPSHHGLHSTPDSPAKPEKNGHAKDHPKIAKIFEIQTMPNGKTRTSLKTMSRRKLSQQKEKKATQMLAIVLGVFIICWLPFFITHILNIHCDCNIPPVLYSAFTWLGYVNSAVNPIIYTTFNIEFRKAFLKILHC
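Tetracycline-induced HEK293 Trex cells with D2 receptor force-coupled to calcium signaling, plated overnight at 30 C and loaded with no-wash calcium dye. Calcium flux read kinetically for 180 s after compound addition; responses flag agonists.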
D2 PAM-1: HTS Assay for Positive Allosteric Modulators of the Human D2 Dopamine Receptor: Primary Screen for Potentiators. D(2) dopamine receptor (Homo sapiens), P14416. HEK293 T-REx D2, calcium flux, EC20 dopamine potentiation. AID 485347, 2010. hit rate 0.34% among 340,000. potentiation, % at 10 µM;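 active means potentiation over 3 SD above the plate norm, cut at about 30% in these data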; further: 0% is about no effect
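Calcium flux readout, no-wash dye, 1 read/s. Inducible HEK293 Trex D2 line, overnight 30 C. Compound alone 180 s (agonist flags), then EC20 dopamine, another 180 s to score potentiation.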
D2 PAM-2: Beta-Arrestin HTS for Positive Allosteric Modulators of the Human D2 Dopamine Receptor: Potentiators | DiscoveRx D2 beta-arrestin cells, luminescence, 90 min; 100% = 57 uM dopamine signal | potentiation, % (test concentration not listed) | hit rate 0.23% among 360,000 | AID 624464, 2012; in the data active means potentiation above about 50%; inconclusive means mostly about 30% to 49%
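D2 cells co-treated with compound plus 50 nM dopamine (EC20) for 90 min at 37 deg C to detect potentiation. Beta-arrestin recruitment was read as enzyme-fragment luminescence after 1 h at ambient temperature. Full response was set by 57 uM dopamine.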
D2 ag-2: Beta-Arrestin HTS for Positive Allosteric Modulators of the Human D2 Dopamine Receptor: Agonists; DiscoveRx PathHunter D2 beta-arrestin, luminescence, 90 min; 100% = 57 uM dopamine signal; activation, % (no concentration beside the values); AID 624465, 2012; D(2) dopamine receptor (Homo sapiens), P14416; hit rate 0.084% among 360,000; in the data active means activation above about 40%; inconclusive means between about 15% and that limit
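Agonist mode: compounds alone added to overnight-plated D2 PathHunter cells for 90 min at 37 C, with 57 uM final dopamine (EC100) defining full response. Beta-arrestin recruitment detected by chemiluminescent reagent, read after 1 h at ambient temperature.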
D2 antag: HTS Assay for Allosteric Antagonists of the Human D2 Dopamine Receptor: Primary Screen for Antagonists; inhibition, % at 10 µM; AID 485344, 2010; HEK293 TREx D2 cells, calcium flux, dopamine EC80; D(2) dopamine receptor (Homo sapiens), P14416; hit rate 2% among 340,000; in the data active means inhibition above about 30%; inactive means below that, where a call was filed; further: 0% is about no effect
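Calcium flux kinetic readout in an inducible HEK293 TREx D2 line plated overnight at 30 C. After 180 s compound exposure, an EC80 dopamine challenge follows with another 180 s kinetic read to detect antagonism.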
Numbers without * were called inactive; ? = inconclusive; . = not tested or not shown.

SMILES	D2 ag-1	D2 PAM-1	D2 PAM-2	D2 ag-2	D2 antag
O=C(O)c1ccc2nc3c(nc2c1)-c1ccccc1C3=O	1	8	-17	-5	34*
COCCCN(C(=O)Cc1coc2cc(C)c(C)cc12)c1c(N)n(Cc2ccccc2)c(=O)[nH]c1=O	0	5	-2	-1	48*
Cc1cccc(CSc2ncc(Cl)c(C(=O)Nc3sc4c(c3C(N)=O)CCCC4)n2)c1	.	4	.	.	.
CCN1CCc2c(sc(NC(=O)c3ccc(S(=O)(=O)N(CCOC)CCOC)cc3)c2C(N)=O)C1	0	-4	.	.	.
COc1ccc(CNC(=O)C2CCCCN2S(=O)(=O)c2ccc(F)cc2)cc1 (stereo not given)	0	-1	.	.	.
CCCC(=O)NC1CC(=O)N(c2ccc3c(c2)OCCO3)C1 (stereo not given)	.	-11	.	.	.
CCOC(=O)c1cc(-c2ccc(OC)cc2)n(CCC(=O)NCCN2CCC(C)CC2)c1C	1	-21	-11	-2	66*
CN(CCCNC(=O)c1ccc(/C=N/O)nc1)CCCN(C)Cc1ccccc1	0	-9	8	1	6
CC(=O)Oc1ccc(N(c2ccccc2)S(=O)(=O)c2ccc(C)cc2)cc1	2	39*	-4	-3	-16
O=C(N1CCOCC1)N1CCC(n2nnc3cc(F)ccc32)CC1	.	1	-24	-2	.
CC(O)CNc1nc2c(c(=O)n(Cc3ccc(Br)cc3)c(=O)n2C)n1C (stereo not given)	-1	10	52*	6	4
Cc1ccc(Cl)cc1-n1c(=O)c2sc3ccccc3c2n(CC(=O)NC2CCCC2)c1=O	0	0	.	.	.
Cc1ccc(N2CCN(C(=O)CCc3c(C)nc4ncnn4c3C)CC2)c(C)c1	.	-4	.	.	.
Cc1ccc(S(=O)(=O)N(C)C)cc1NC(=O)C1CCCN(C(=O)c2ccc(Cl)cc2)C1 (stereo not given)	0	-1	-2	-3	31*
O=C(Nc1cccc([N+](=O)[O-])c1)C1CC(=O)N(C2CCCCC2)C1 (stereo not given)	-1	-18	-24	-3	31*
CCC(C)NS(=O)(=O)c1ccc(NC(=O)c2ccc([N+](=O)[O-])cc2Cl)cc1 (stereo not given)	-2	5	-3	-3	37*
CCN1CCN(CCNC(=O)c2ccc3c(c2)N(Cc2cccc(Cl)c2)C(=O)c2ccccc2S3=O)CC1 (stereo not given)	0	-1	-38	-9	40*
COc1ccc(C2Nc3ccccc3C(=O)N2c2ccccc2)cc1CN1CCOCC1 (stereo not given)	0	-1	-13	4	30*
Cn1c(SCC2CCCO2)nnc1-c1ccncc1 (stereo not given)	0	5	4	1	7
CCC(=O)Nc1nc2ccc(NC(=O)c3cc(OC)c(OC)c(OC)c3)cc2s1	-1	31*	8	-1	25
CCOc1ccc(OCCn2c(S(=O)(=O)O)nc3c(N)ncnc32)cc1	-1	10	-6	-4	1
CCOc1ccc(OCC)c(NC(=O)C2CCCN(S(=O)(=O)c3ccc4c(c3)oc(=O)n4C)C2)c1 (stereo not given)	-1	-4	.	.	.
COCCNC(=O)c1c[nH]c2ccc(S(=O)(=O)N3CCc4ccccc43)cc2c1=O	-1	8	17	-1	-4
Cc1onc(-c2ccc(Cl)cc2Cl)c1C(=O)/C=C/N(C)C	0	-1	-13	-4	16
O=C(CCCN1C(=O)C(c2ccccc2)Oc2cccnc21)NCc1ccccc1F (stereo not given)	0	3	-2	2	-29
SMILES	D2 ag-1	D2 PAM-1	D2 PAM-2	D2 ag-2	D2 antag
CC(=O)CC1(O)C(=O)N(Cc2ccccc2)c2ccccc21 (stereo not given)	0	-25	7	0	61*
COc1cc(NCCCC(C)N)c2ncccc2c1 (stereo not given)	-3	9	4	6	2
CC(OC(=O)c1ccc([N+](=O)[O-])o1)C(=O)Nc1nc(-c2ccc(F)c(F)c2)cs1 (stereo not given)	0	-6	66*	7	3
Cc1cc(C)cc(NC(=S)N(CCCN2CCN(C)CC2)Cc2cccs2)c1	1	.	1	0	1
COC(=O)C1C2CC3c4[nH]c5cc(OC)ccc5c4CCN3CC2CC(O)C1OC (stereo not given)	.	.	-18	5	.
N/C(=N\OC(=O)c1ccccc1Br)c1cccc([N+](=O)[O-])c1	-1	8	?	?	-7
COc1cccc(C(=O)O/N=C(\N)Cc2ccc(Cl)cc2)c1	0	-3	125*	?	0
COC(=O)c1cc2c(=O)c3ccccc3oc2nc1/C=C/N(C)C	40*	13	-1	6	8
Cc1ccc(C(C)C)c(OCCN(C)C)c1	0	6	-28	0	4
Oc1ccc(N=Nc2ccccc2)cc1	0	5	-11	-3	33*
COc1cc([N+](=O)[O-])ccc1NC(=O)CN1CCN(C(=O)c2ccco2)CC1	6	-1	4	-1	-1
Cc1oc2c(C)c(O)ccc2c(=O)c1-c1ccc2ccccc2n1	0	-4	-15	-3	44*
CCOc1ccc(N2CC(C(=O)NCCc3ccc(S(N)(=O)=O)cc3)CC2=O)cc1 (stereo not given)	1	14	-6	-2	38*
OCCCNc1ncnc2c1ncn2[C@H]1CN(C2CCCC2)C[C@@H](CO)O1	.	.	-3	-7	.
Cc1cc(NC(=O)Nc2nnc(N3CCCCCC3)s2)ccc1Br	0	0	.	.	.
COCCNC(=O)CNC(=O)c1nn(-c2ccc(OC)c(Cl)c2)c(=O)c2ccccc12	0	5	-4	-4	18
Cc1nc(-c2ccc(F)cc2)c(CC(=O)N2CCN(S(=O)(=O)c3cccc([N+](=O)[O-])c3)CC2)s1	0	-5	29	?	34*
CC1CCCC(C)N1C(=O)Cn1cc(/C=C2/C(=O)Nc3ccccc32)c2ccccc21 (stereo not given)	1	-1	-8	-8	32*
Cc1ccc(S(=O)(=O)N2CCCN(Cc3nc4ccccc4c(=O)[nH]3)CC2)cc1	0	3	3	1	7
O=C(COC(=O)c1cccs1)Nc1cccc(S(=O)(=O)N2CCOCC2)c1	1	-3	-7	-2	36*
CC(C)Cn1c(N)c(C(=O)CSc2ccc3c(c2)OCCO3)c(=O)n(C)c1=O	0	33*	-5	3	-8
Cc1cccc(NC(=O)Cn2cnc3sc(C)c(S(=O)(=O)N4CCC(C)CC4)c3c2=O)n1	-1	22	2	3	32*
C=CCn1c(CNC(=O)c2ccccc2F)nnc1SCc1nc2ccccc2c(=O)[nH]1	.	38*	-31	13	.
